An excerpt weighted towards active compounds, which were near 5.4% of everything screened.
PP5 inh – PP5 phosphatase inhibitors, primary screen, biochemical, fluorescence; purified PP5c, OMFP substrate fluorescence; inhibition, % at 6.7 µM; hit rate 0.18% among 320,000;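 active = inhibition above the campaign's mean inhibition across all tested compounds plus 3 SD, cut at about 9.5% in these data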
ALR inh – inhibitors of human ALR sulfhydryl oxidase, primary screen, biochemical, H2O2 detection, HRP-luminol luminescence, single point; FAD-linked sulfhydryl oxidase ALR (Homo sapiens), P55789; purified ALR, DTT oxidation; inhibition, % (test concentration not listed); hit rate 3.8% among 290,000; AID 485317, 2010;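 active = mean replicate inhibition above about 79%, with every replicate also reaching it, limit read from the data; inconclusive = only one of the two criteria met; inactive = mean below limit and not every replicate reaching it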
Target sequence (P55789 whole entry, looked up): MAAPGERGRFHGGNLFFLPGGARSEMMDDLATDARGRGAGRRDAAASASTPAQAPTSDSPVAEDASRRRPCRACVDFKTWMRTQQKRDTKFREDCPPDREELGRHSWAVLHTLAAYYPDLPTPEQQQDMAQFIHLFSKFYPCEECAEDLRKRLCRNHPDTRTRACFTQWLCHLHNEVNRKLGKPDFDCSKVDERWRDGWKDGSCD
PP1 inh – PP1-alpha phosphatase inhibitors, primary screen, counter-screen for PP5 inhibitor project, biochemical, fluorescence, OMFP substrate, single point; Serine/threonine-protein phosphatase PP1-alpha catalytic subunit (Homo sapiens), P62136; purified PP1alpha; inhibition, % at 6.7 µM; hit rate 0.9% among 320,000; AID 2235, 2010;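 active = inhibition above the mean inhibition of all tested compounds plus 3 SD, computed separately for each screening campaign, cut at about 15% in these data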
Calb FLC – C. albicans growth inhibition with fluconazole, primary screen, CaCi-2 strain, Alamar Blue fluorescence; C. albicans CaCi-2 (fluconazole-resistant clinical isolate) + fluconazole, 48 h; growth inhibition, % (test concentration not listed); hit rate 0.57% among 300,000; AID 1979, 2009;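 active = growth inhibition above about 58% in most replicates, limit read from the data, passing the limit was not always enough; inconclusive = exactly half the replicates above a set limit; inactive = most replicates below a set limit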;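 note: all wells also contain fluconazole at 8 µg/ml as a sub-toxic cotreatment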
CSC inhib – cancer stem cell viability inhibitors, primary screen, luminescence. inhibition, % at 7.5 µM. cancer stem cell-like cells viability. AID 2717, 2010. hit rate 1.1% among 300,000; in the data active = inhibition above about 75%; inconclusive = no clear call, values can overlap the other calls; tested in HMLE shEcad cells
Each line names hits and unclear results; the compound was inactive in the other large screens.

CCCc1ccc(C(=O)NNC(=O)c2ccc(Cl)cc2)cc1	none
O=C(/C(N=Nc1cccc(C(F)(F)F)c1)=C(/O)c1cccs1)C(F)(F)F	CSC inhib 140
O=C(O)/C=C/c1ccc(S(=O)(=O)Nc2ccc(C(=O)NCC(=O)O)cc2)cc1	Calb FLC 50
O=C(O)CCCCCn1c(SCC(=O)c2ccc(O)c(O)c2)nc2ccsc2c1=O	ALR inh 99
CCc1nnc(NC(=O)CSC(=S)N2CCOCC2)s1	none
Cc1cc(C(=O)COC(=O)c2cccn2C)c(C)n1Cc1ccco1	none
CN(CC(=O)N1CCN(c2cccc(Cl)c2)CC1)S(=O)(=O)c1cnc[nH]1	none
Cc1c(C)n(-c2ccc(Cl)cc2)c2ncnc(N)c12	none
CCCC(=O)Nc1ccc(C(=O)NNC(=S)NC(=O)c2ccc(Br)o2)cc1	none
Cc1ccc(-c2cc(C(=O)Nc3ccc(S(=O)(=O)Nc4onc(C)c4C)cc3)c3ccccc3n2)cc1	ALR inh 98
C=CCNc1nc(C(=O)OCC(=O)Nc2cc(S(C)(=O)=O)ccc2Cl)cs1	none
COc1ccc(-c2nc(CS(=O)CC(=O)N3CCN(C)CC3)c(C)o2)cc1OC (stereo not drawn)	ALR inh 99
O=C(Nc1ccccc1)C1CC(=O)N(Cc2ccccc2)C1 (stereo not drawn)	none
CCN(CC(=O)Nc1ccccc1C(=O)Nc1ccccc1)Cc1nc2ccccc2c(=O)[nH]1	none (no result: ALR inh)
COc1cccc(-c2nc(CS(=O)CC(=O)NC3CC3)c(C)o2)c1 (stereo not drawn)	ALR inh 99 (no result: CSC inhib)
Cc1ccccc1NC(=O)c1ccc(S(=O)(=O)C(F)F)cc1	none (no result: ALR inh)
CC(C)c1ccc(NC(=O)[C@H](Cc2c[nH]c3ccccc23)NC(=O)[C@@H]2Cc3ccccc3CN2)cc1	PP1 inh 16
CC(=O)Oc1c(C)cc(Cl)cc1C(=O)Nc1ccc([N+](=O)[O-])cc1Cl	CSC inhib 120 (no result: Calb FLC)
CC(=O)Nc1ccc(S(=O)(=O)Nc2nc3c(s2)CCCC3)cc1	none (no result: Calb FLC)
O=C1CC(c2ccccc2)CC(O)=C1C=NCCN1CCN(C(=S)Nc2cccc(Cl)c2)CC1 (stereo not drawn)	none
c1ccc2c(c1)nnn2CNc1nccs1	ALR inh 99
O=S(=O)(c1ccc(F)cc1)N1CCN=C1SCc1cccnc1	ALR inh 98
CC(C)NC(=O)COC(=O)c1ccc(S(=O)(=O)N2CCCC2)cc1	none
O=C(Nc1ccc(CN2CCOCC2)cc1)c1cc2ccccn2n1	ALR inh 85
CCC(=O)Nc1ccc2c(c1)nc1n2CCSC1	ALR inh 98.7
NS(=O)(=O)c1ccc(N=C2C(=O)Nc3ccccc32)cc1	PP1 inh 16
COC(=O)CC1(c2ccc(OC)cc2)C(=O)c2ccccc2C1=O	none
COc1cc(F)c(C2=CC(=O)C[C@H](c3ccc(Cl)cc3)C2)cc1F	CSC inhib 78.5 (no result: Calb FLC)
Nc1nc(SCC(=O)c2cccc([N+](=O)[O-])c2)n[nH]1	ALR inh 82.8
CCCN(CCC)C(=O)CC(c1ccccc1)c1ccc(C)cc1O (stereo not drawn)	none
CCC(c1nc2ccccc2c(=O)n1-c1nc2ccccc2s1)N1C(=O)c2ccccc2C1=O (stereo not drawn)	none
COc1cc(OC)c(NC(C)C(=O)N2CCCC2)cc1Cl (stereo not drawn)	ALR inh 78.9
CCOc1ccc(-c2nc(N)ncc2Oc2ccccc2Br)c(O)c1	none (no result: CSC inhib)
Cc1ccc(NC2CCCN(C(=O)c3ccccc3N3CCOCC3)C2)cc1C (stereo not drawn)	ALR inh 99.2
Fc1ccc(CN2CCN(C(c3ccccc3)c3ccccc3)CC2)cc1	PP1 inh 15.8
N=c1oc2ccccc2cc1-c1nc2ccccc2c(=O)[nH]1	ALR inh 94
CCOc1ccc(-c2n[nH]c(=S)n2Cc2ccccc2)cc1	none (no result: ALR inh)
COc1ccccc1N1CC(C)(C)C(=O)N(C(=O)c2c(F)cccc2Cl)C1=S	none
Cc1sc2nc(CSc3ccccc3)nc(NCCN(C)C)c2c1C	none
CCS(=O)(=O)N1Cc2ccccc2CC1C(=O)Nc1cc(S(C)(=O)=O)ccc1Cl (stereo not drawn)	none
O=C(/C=C/c1ccc(Br)cc1)Nc1ccc(S(=O)(=O)Nc2ncccn2)cc1	none (no result: ALR inh)
Cc1nc2c3ccccc3nc(NNC(=O)CCC(=O)N3CCN(c4ccccc4)CC3)n2n1	none
CC1=NNC(=O)C1CC(=O)N/N=C/C(C)=C/c1ccccc1 (stereo not drawn)	ALR inh 94.1
